The list is not random: actives were taken first. Their share in the collection is about 19%.
DT40 TDP1 no CPT: qHTS for Inhibitors of human tyrosyl-DNA phosphodiesterase 1 (TDP1): qHTS in cells in absence of CPT. Potency, µM (series often up to 46.2 µM), without a hit: top-dose activity change, negative = growth inhibition, hits mostly inhibitors. 420,000 tested, 15% active. DT40 Tdp1-/- hTDP1 cells, no CPT, ATP luminescence, 48 h; further: potency means the concentration at half of the fitted maximal effect; nearly all actives have a fitted effect of over 55% in size
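Chicken DT40 Tdp1-/- cells stably complemented with human TDP1 were seeded at 400 cells/well with DMSO in place of 20 nM camptothecin. After compound pinning, cells grew at least 48 hr at 37 °C; viability read by CellTiter-Glo luminescence.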
DT40 TDP1 CPT: growth inhibition of DT40 Tdp1-/-;hTDP1 cells with camptothecin (screen for TDP1 inhibitors) | chicken DT40 Tdp1-/-;hTDP1 cells + 20 nM CPT, ATP luminescence, 48 h | Potency, µM (doses to about 46.2 µM), inactives show at the highest dose activity change, negative = growth inhibition, usual class: inhibitors | 420,000 tested, 12% active; further: potency means the concentration at half of the fitted maximal effect; nearly all actives have a fitted effect of over 55% in size
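Cell growth measured by CellTiter-Glo luminescence after a minimum 48 h, 37 C compound exposure with 20 nM CPT in Tdp1-knockout DT40 cells stably expressing hTDP1, seeded 400/well; qHTS titration format.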
ELG1 repair inh: blocks ELG1-dependent DNA repair in HEK293T cells; HEK293T ELG1-luciferase reporter, luminescence, 16 h; DNA damage induced by 5-fluorouridine; 330,000 tested, 2.3% active; Potency, µM (top dose mostly 46.1 µM), inactives show at the highest dose activity change, negative = inhibition, usual class: inhibitors; further: potency means the concentration at half of the fitted maximal effect; nearly all actives have a fitted effect of over 55% in size
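Reporter activity after DNA damage by 5-fluorouridine is monitored. Compound-treated cells incubate 16 hr at 37 °C, then ONE-Glo is added for 30 min before luminescence reading.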
HT1080NT lethal: kills 2HG-producing HT-1080-NT fibrosarcoma cells; HT-1080-NT fibrosarcoma viability, CellTiter-Glo ATP luminescence, 48 h; Potency, µM (highest dose often 46.1 µM), inactives show at the highest dose activity, negative = less viability, hits mostly cytotoxic; 360,000 tested, 1.6% active;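 further: NT is the 2HG producing partner of a matched IDH1 knockdown line; potency means the concentration at half of the fitted maximal effect; 0% = DMSO-treated cells and -100% = media-only wells without cells; nearly all actives have a fitted effect of over 55% in size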
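HT-1080-NT fibrosarcoma cells (2HG-overproducing), 750 cells/well in RPMI with 5% FBS, dosed after 2 h and incubated 48 h at 37C. CellTiter-Glo luminescence normalized to DMSO and no-cell wells; concentration-response curves fitted and classed.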
HT1080 IDH1KD tx: toxicity to HT-1080 IDH1 knockdown cells (counter line); HT-1080 IDH1 knockdown viability, ATP luminescence, 48 h; Potency, µM (top dose mostly 46.1 µM), without a hit: top-dose activity, negative = toxicity, usual class: cytotoxic; 360,000 tested, 2% active;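 further: potency means the concentration at half of the fitted maximal effect; 0% = DMSO wells and -100% = cell-free medium wells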
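Using the IDH1-knockdown HT-1080 line run in the same batch and compound series as the NT line, viability after 48 h at 37 °C was determined by CellTiter-Glo luminescence and expressed as % activity.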
IL1B secr inh: inhibitors of inflammasome signaling (IL-1 beta secretion). 360,000 tested, 4.7% active. AID 743279. activity change, % at 57.5 µM. THP-1 LPS/ATP IL-1B secretion, AlphaLISA, 16 h; stronger effect = lower value; in the data active means activity change below about -50%; inconclusive means mostly about -30% to -49%
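THP-1 cells pretreated 1 hr with compounds (up to 57.5 uM final), then stimulated with LPS (250 ng/mL final) plus ATP (1.25 mM final); secreted IL-1B measured by AlphaLISA after 16 hr, decreased signal indicating inhibition.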
An asterisk follows results filed as active; u = inconclusive; x = not tested or not shown; [ ] = another dose, or the depositor's remark. Unless noted, the call rests on the fitted dose curve; in most records, active means well fitted curve in the direction sought with a large enough effect; inconclusive means small, poorly fitted or top-dose-only effect, or another doubt; inactive means no such curve, though single readings can be large; an effect the other way counts as inactive or inconclusive. Unless noted, on the % scale 0 is the no-effect control and ±100 the full control effect.

SMILES	DT40 TDP1 no CPT	DT40 TDP1 CPT	ELG1 repair inh	HT1080NT lethal	HT1080 IDH1KD tx	IL1B secr inh
COc1ccc(NC(=S)N(CCCN2CCCC2)Cc2cccn2Cc2ccc(Cl)cc2)cc1Cl	21µM*	15µM*	u	u	u	-52*
CCOc1ccc(C(C)=O)cc1CN1C(=O)NC(C)(C2CC2)C1=O (stereo not given)	-21%	3%	-2%	0%	-2%	23
COc1ccc(/C=C2\SC(=O)N(CCC(=O)N3CCN(C)CC3)C2=O)cc1	u	-26%	u	30%	8%	0
COc1nc(N)c(C#N)c(-c2ccc(N(C)CCC#N)cc2)c1C#N	7.3µM*	18µM*	16µM*	0%	-7%	u
CCc1cccc(NC(=O)Cn2c(=O)n(CC3CCC(C(=O)NCCc4ccccc4)CC3)c(=O)c3ccccc32)c1 (stereo not given)	13µM*	21µM*	x	x	x	x
CN(C)CCNC(=O)c1sc2cccc(F)c2c1Cl	-23%	21%	u	-5%	-22%	-13
O=[N+]([O-])c1ccc(CSc2ccccn2)cc1	-6%	0%	u	-1%	2%	-14
Cc1ccc(F)cc1NC(=O)CSc1n[nH]c(N)n1	1%	0%	19%	12%	0%	2
CCCCCCOc1ccc(/C=C/C(=O)Nc2sc3c(c2C(=O)OC)CCC3)cc1OC	4.1µM*	7.3µM*	x	x	x	x
Cc1ccc(N2C(=O)NC(NS(=O)(=O)c3ccc(Cl)cc3)(C(F)(F)F)C2=O)cc1C (stereo not given)	-10%	-10%	x	x	x	x
Cc1cnnn1-c1ccc(C(=O)CCl)cc1	2.6µM*	2.3µM*	-9%	1%	1%	-109*
N#Cc1c(NC(=O)c2cc(C3CC3)on2)sc2c1CCC2	12µM*	10µM*	12%	u	u	37
O=C(C(=O)N1CCN(C(=O)c2ccco2)CC1)c1ccccc1	6%	0%	x	17%	20%	31
O=C(Nc1ccc(Br)cc1)c1ccccc1Br	19%	-10%	u	16%	9%	-56*
Cc1ccc(S(=O)(=O)c2cc(OC(=O)c3ccco3)ccc2OC(=O)c2ccco2)cc1	16µM*	u	-3%	-2%	-6%	4
CCOc1cc(C2c3c(-c4ccccc4O)n[nH]c3C(=O)N2Cc2cccnc2)ccc1O (stereo not given)	-12%	-27%	x	x	x	x
COc1ccc(-c2nc(CSCC(=O)NC3CCCc4ccccc43)c(C)o2)cc1OC (stereo not given)	21µM*	u	16µM*	-11%	-7%	-3
COC(=O)c1cc(S(=O)(=O)NCC2CCN(CCc3cccs3)CC2)c[nH]1	16%	6%	-6%	12%	6%	0
Cc1ccc(C(OCC(O)CNC(CO)C(O)c2ccc([N+](=O)[O-])cc2)c2ccccc2)cc1 (stereo not given)	15µM*	u	26%	21µM*	u	-84*
CCOC(=O)c1c(NC(=O)c2ccn(CC)n2)sc2c1CCCC2	23µM*	u	u	u	u	-20
COC(=O)CC1C(C)(C)C(O)C2CC3=C4C=C(OC)OC(c5ccoc5)[C@]4(C)CCC3[C@@]1(C)C2=O (stereo not given in full)	-11%	-9%	x	x	x	x
COc1ccccc1N=C1NC(=O)/C(=C/c2ccc(N(C)C)cc2)S1	1.8µM*	2.1µM*	u	7.3µM*	3.3µM*	4
OCCN1CCN(c2ncnc3c2ncn3[C@H]2CN(Cc3cccnc3)C[C@@H](CO)O2)CC1	-2%	7%	x	11%	8%	21
Cc1oc2ncnc(N3CCCCC3)c2c1C(=O)NCC1CCN(Cc2ccc(F)cc2)CC1	-23%	-26%	x	x	x	x
Cc1onc(-c2ccccc2)c1C(=O)Nc1sc2c(c1C(N)=O)CCC2	u	-25%	0%	-29%	-1%	-50*
CCOc1ccccc1NC(=O)CCc1c(C)nn(-c2ccc(N3CCCCC3)nn2)c1C	16µM*	23µM*	u	-1%	-12%	-14
CC(C)c1ccc(/C=N/NC(=O)c2cccc(Cl)c2)cc1	5.8µM*	10µM*	u	23µM*	21µM*	-15

Source: PubChem BioAssay
